Test results taken from PubChem BioAssay (NCATS).
Records with an inconclusive call do not appear. Calls of active or inactive are those of the source. The call rests on the fitted dose curve; in most records, active means well fitted curve in the direction sought with a large enough effect; inconclusive means small, poorly fitted or top-dose-only effect, or another doubt; inactive means no such curve, though single readings can be large; an effect the other way counts as inactive or inconclusive.

How the values were obtained:
C33A = assay: Primary qHTS to identify gynecologic anti-cancer compounds using libraries of approved drugs and bioactive compounds (AID 1345084); details: Gynecologic cancer cell panel viability, ATPlite luminescence, 48 h; series mostly up to 57.5 µM; further: nearly all actives have a fitted effect of over 55% in size
Outline: (§1)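 48 h compound exposure at 37 C, 5% CO2; five-point qHTS. ATPlite luminescence readout of cell ATP.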

CASKI = assay: as above; details: Gynecologic cancer cell panel viability, ATPlite luminescence, 48 h; series mostly up to 57.5 µM
Outline: as §1

Es-2 = assay: as above; details: Gynecologic cancer cell panel viability, ATPlite luminescence, 48 h; series mostly up to 57.5 µM
Outline: as §1

HeLa = assay: as above; details: Gynecologic cancer cell panel viability, ATPlite luminescence, 48 h; series mostly up to 57.5 µM
Outline: as §1

Hek293T = assay: as above; details: Gynecologic cancer cell panel viability, ATPlite luminescence, 48 h, control line for the selectivity index; series mostly up to 57.5 µM
Outline: as §1

JEG-3 = assay: as above; details: Gynecologic cancer cell panel viability, ATPlite luminescence, 48 h; series mostly up to 57.5 µM
Outline: as §1

OV90 = assay: as above; details: Gynecologic cancer cell panel viability, ATPlite luminescence, 48 h; series mostly up to 57.5 µM
Outline: as §1

PA-1 = assay: as above; details: Gynecologic cancer cell panel viability, ATPlite luminescence, 48 h; series mostly up to 57.5 µM
Outline: as §1

SKOV3 = assay: as above; details: Gynecologic cancer cell panel viability, ATPlite luminescence, 48 h; series mostly up to 57.5 µM
Outline: as §1

Tov-21-G = assay: as above; details: Gynecologic cancer cell panel viability, ATPlite luminescence, 48 h; series mostly up to 57.5 µM
Outline: as §1

Tov112D = assay: as above; details: Gynecologic cancer cell panel viability, ATPlite luminescence, 48 h; series mostly up to 57.5 µM
Outline: as §1

[1] = Drug repurposing screens with cells derived from glioblastoma tumor samples (AID 1345199); details: GBM patient neurospheres viability, ATP luminescence, 48 h; further: nearly all actives have a fitted effect of over 40% in size
Outline: (§2)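 Primary testing used CD133+ neurospheres from four GBM patients, seven concentrations, 48 h exposure and ATP-based viability; confirmation added three slower-growing patient lines.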

astro = assay: as above; details: viability, ATP luminescence, 48 h; series mostly up to 45.9 µM
Outline: as §2

CAOV3 = assay: Primary qHTS to identify gynecologic anti-cancer compounds using libraries of approved drugs and bioactive compounds (AID 1345084); details: Gynecologic cancer cell panel viability, ATPlite luminescence, 48 h; series mostly up to 57.5 µM; further: nearly all actives have a fitted effect of over 55% in size
Outline: as §1

[2] = at 45.9 µM (top of the series), tumour line B
[3] = at 45.9 µM (top of the series), tumour line D
[4] = at 46 µM (top of the series), tumour line A
[5] = at 21.2 µM (top of the series), tumour line B
[6] = at 21.2 µM (top of the series), tumour line D
On the % scale 0 is the no-effect control and ±100 the full control effect.

CC1=C2[C@H]3OC(=O)[C@@H](C)[C@@H]3CC[C@@]2(C)C=CC1=O
inactive: Potency (C33A) | Potency (CASKI) | Potency (Es-2) | Potency (HeLa) | Potency (Hek293T) | Potency (JEG-3) | Potency (OV90) | Potency (PA-1) | Potency (SKOV3) | Potency (Tov-21-G) | Potency (Tov112D) | activity, negative = cell killing [1, 2] -4.49% | activity, negative = cell killing [1, 3] -15.5% | activity, negative = cell killing [1, 4] -23.4% | Potency (astro)

Nc1ccc(N)cc1
inactive: Potency (C33A) | Potency (CASKI) | Potency (Es-2) | Potency (HeLa) | Potency (Hek293T) | Potency (JEG-3) | Potency (OV90) | Potency (PA-1) | Potency (SKOV3) | Potency (Tov-21-G) | Potency (Tov112D) | activity, negative = cell killing [1, 2] -10.5% | activity, negative = cell killing [1, 3] -20.4%

O=C1NCN(c2ccccc2)C12CCN(CCCOc1ccc(F)cc1)CC2
inactive: Potency (C33A) | Potency (CAOV3) | Potency (CASKI) | Potency (Es-2) | Potency (HeLa) | Potency (JEG-3) | Potency (OV90) | Potency (PA-1) | Potency (SKOV3) | Potency (Tov-21-G) | Potency (Tov112D)

COc1ccc2c(C(=O)c3ccc(Cl)cc3)c(C)n(CC(=O)O)c2c1
inactive: Potency (C33A) | Potency (CAOV3) | Potency (CASKI) | Potency (Hek293T) | Potency (JEG-3) | Potency (OV90) | activity, negative = cell killing [1, 2] -15.8% | activity, negative = cell killing [1, 3] -19.1% | Potency (astro)

CCOC(=O)c1cncn1C(C)c1ccccc1 (stereo not given)
inactive: Potency (C33A) | Potency (CASKI) | Potency (Es-2) | Potency (HeLa) | Potency (Hek293T) | Potency (JEG-3) | Potency (OV90) | Potency (PA-1) | Potency (SKOV3) | Potency (Tov-21-G) | Potency (Tov112D) | activity, negative = cell killing [1, 5] 0.856% | activity, negative = cell killing [1, 6] -20.7% | Potency (astro)

CCCC[N+]1(C)[C@@H]2CC(OC(=O)[C@H](CO)c3ccccc3)C[C@H]1[C@@H]1O[C@@H]12 (stereo not given in full)
inactive: Potency (C33A) | Potency (CASKI) | Potency (Es-2) | Potency (HeLa) | Potency (Hek293T) | Potency (JEG-3) | Potency (OV90) | Potency (PA-1) | Potency (SKOV3) | Potency (Tov-21-G) | Potency (Tov112D) | activity, negative = cell killing [1, 2] -7.47% | Potency (astro)

NCc1cccnc1
inactive: Potency (C33A) | Potency (CASKI) | Potency (Es-2) | Potency (HeLa) | Potency (Hek293T) | Potency (JEG-3) | Potency (OV90) | Potency (PA-1) | Potency (SKOV3) | Potency (Tov-21-G) | Potency (Tov112D) | activity, negative = cell killing [1, 2] -7.53% | activity, negative = cell killing [1, 3] -1.09% | activity, negative = cell killing [1, 4] -28.1%

NC(=O)CN1CCCC1=O
inactive: Potency (C33A) | Potency (CASKI) | Potency (Es-2) | Potency (HeLa) | Potency (Hek293T) | Potency (JEG-3) | Potency (OV90) | Potency (PA-1) | Potency (SKOV3) | Potency (Tov-21-G) | Potency (Tov112D) | activity, negative = cell killing [1, 5] -8.16% | activity, negative = cell killing [1, 6] -13% | activity, negative = cell killing ([1]; at 21.3 µM (top of the series), tumour line A) -16.4% | Potency (astro)

O=C1CN2CCOC2(c2ccccc2Cl)c2cc(Cl)ccc2N1 (stereo not given)
inactive: Potency (C33A) | Potency (CASKI) | Potency (Es-2) | Potency (HeLa) | Potency (Hek293T) | Potency (JEG-3) | Potency (OV90) | Potency (PA-1) | Potency (SKOV3) | Potency (Tov-21-G) | Potency (Tov112D)
